# What was measured:
# Experiment in all cases: DAPPL (digital affinity profiling via proximity ligation, sequencing); 10 mM Tris-HCl pH 7.5, 50 mM NaCl, 1 mM DTT, 4% glycerol, room temperature, 30 min; GST-TFs on glutathione beads, 16-mer random dsDNA library, 0.1% formaldehyde crosslink after washing; high values mean tight binding
# FLI1 = molecular target: T1, FLI1 (Homo sapiens, UniProt Q01543 1-452); conditions: protein: recombinant; tags: N-terminal GST; dsDNA, one strand shown
# T1 sequence: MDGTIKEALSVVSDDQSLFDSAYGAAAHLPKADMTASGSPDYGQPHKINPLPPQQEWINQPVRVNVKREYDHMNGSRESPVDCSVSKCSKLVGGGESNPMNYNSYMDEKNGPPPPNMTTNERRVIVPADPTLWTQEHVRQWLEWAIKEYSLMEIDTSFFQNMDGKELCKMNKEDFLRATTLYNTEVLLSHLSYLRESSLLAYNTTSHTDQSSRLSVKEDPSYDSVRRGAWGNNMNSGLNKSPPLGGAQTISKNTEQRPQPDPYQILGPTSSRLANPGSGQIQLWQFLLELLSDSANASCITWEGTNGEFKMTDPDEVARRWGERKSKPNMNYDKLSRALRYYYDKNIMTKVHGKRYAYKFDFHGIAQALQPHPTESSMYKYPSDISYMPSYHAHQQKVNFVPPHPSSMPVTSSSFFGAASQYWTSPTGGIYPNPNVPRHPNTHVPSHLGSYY
# In short: (§1)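 GST fusions of human transcription factors were expressed in yeast and captured with glutathione beads. Once given DNA barcodes and pooled alongside a tag-only sample, they were incubated for 30 min at room temperature with 200 nmole of a random double-stranded 16-mer DNA library in Tris/NaCl/DTT/glycerol buffer, then washed, crosslinked (0.1% formaldehyde), proximity-ligated, PCR-amplified and sequenced on an Illumina NextSeq500. The binding signal of each hexamer is its read frequency for a factor divided by its frequency for the tag-only sample.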
# ELK1 = molecular target: T2, ELK1 (Homo sapiens, UniProt P19419 1-428); conditions: protein: recombinant; tags: N-terminal GST; dsDNA, one strand shown
# T2 sequence: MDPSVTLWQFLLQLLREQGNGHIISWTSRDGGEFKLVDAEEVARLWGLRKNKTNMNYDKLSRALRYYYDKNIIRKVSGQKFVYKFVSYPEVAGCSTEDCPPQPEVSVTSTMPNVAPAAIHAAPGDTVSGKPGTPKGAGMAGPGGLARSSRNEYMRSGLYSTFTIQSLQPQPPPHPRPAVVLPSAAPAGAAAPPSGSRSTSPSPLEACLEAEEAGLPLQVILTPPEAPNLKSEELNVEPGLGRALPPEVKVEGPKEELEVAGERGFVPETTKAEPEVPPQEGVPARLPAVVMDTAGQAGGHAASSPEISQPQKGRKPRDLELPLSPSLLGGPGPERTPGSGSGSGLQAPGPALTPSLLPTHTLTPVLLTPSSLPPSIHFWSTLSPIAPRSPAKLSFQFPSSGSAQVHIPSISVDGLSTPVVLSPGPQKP
# In short: as §1
# GABPA = molecular target: T3, GABPA (Homo sapiens, UniProt Q06546 1-454); conditions: protein: recombinant; tags: N-terminal GST; dsDNA, one strand shown
# T3 sequence: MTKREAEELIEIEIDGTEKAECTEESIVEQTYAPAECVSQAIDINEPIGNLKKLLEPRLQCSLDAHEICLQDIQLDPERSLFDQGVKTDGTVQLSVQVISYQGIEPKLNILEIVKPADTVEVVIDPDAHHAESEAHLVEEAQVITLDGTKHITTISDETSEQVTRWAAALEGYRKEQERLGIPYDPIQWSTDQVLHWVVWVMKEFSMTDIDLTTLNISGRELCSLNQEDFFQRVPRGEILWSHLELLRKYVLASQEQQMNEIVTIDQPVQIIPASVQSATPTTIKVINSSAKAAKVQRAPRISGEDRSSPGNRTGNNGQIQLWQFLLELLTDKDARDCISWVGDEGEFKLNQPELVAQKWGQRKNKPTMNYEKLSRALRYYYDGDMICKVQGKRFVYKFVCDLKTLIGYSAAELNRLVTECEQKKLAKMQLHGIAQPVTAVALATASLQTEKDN
# In short: as §1
# ERG = molecular target: T4, ERG (Homo sapiens, UniProt P11308 1-479); conditions: protein: recombinant; tags: N-terminal GST; dsDNA, one strand shown
# T4 sequence: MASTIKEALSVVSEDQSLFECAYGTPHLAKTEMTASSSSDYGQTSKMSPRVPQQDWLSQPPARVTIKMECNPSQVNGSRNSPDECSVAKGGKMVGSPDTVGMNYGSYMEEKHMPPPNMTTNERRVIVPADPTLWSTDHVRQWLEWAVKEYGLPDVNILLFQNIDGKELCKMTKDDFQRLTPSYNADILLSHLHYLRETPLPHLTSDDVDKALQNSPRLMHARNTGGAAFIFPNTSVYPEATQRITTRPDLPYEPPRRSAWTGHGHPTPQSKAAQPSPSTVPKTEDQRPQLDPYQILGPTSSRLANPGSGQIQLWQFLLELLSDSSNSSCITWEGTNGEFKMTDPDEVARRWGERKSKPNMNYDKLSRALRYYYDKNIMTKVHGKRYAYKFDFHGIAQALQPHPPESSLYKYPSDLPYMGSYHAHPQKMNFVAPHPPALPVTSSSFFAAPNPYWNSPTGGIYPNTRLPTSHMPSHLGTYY
# In short: as §1
# ELF1 = ELF1 (Homo sapiens, UniProt P32519 1-619); conditions: protein: recombinant; tags: N-terminal GST; dsDNA, one strand shown
# In short: as §1
# EHF = molecular target: T5, EHF (Homo sapiens, UniProt Q9NZC4 1-300); conditions: protein: recombinant; tags: N-terminal GST; dsDNA, one strand shown
# T5 sequence: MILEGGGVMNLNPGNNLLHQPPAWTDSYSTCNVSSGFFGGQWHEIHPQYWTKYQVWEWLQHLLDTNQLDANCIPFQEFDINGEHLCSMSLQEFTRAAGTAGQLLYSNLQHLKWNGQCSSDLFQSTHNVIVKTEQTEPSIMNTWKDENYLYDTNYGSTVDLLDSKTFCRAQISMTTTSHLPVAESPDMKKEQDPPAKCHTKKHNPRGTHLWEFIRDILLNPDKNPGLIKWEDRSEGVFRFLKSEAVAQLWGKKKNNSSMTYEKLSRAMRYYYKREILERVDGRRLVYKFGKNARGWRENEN
# In short: as §1
# SPI1 = SPI1 (Homo sapiens, UniProt P17947 1-270); conditions: protein: recombinant; tags: N-terminal GST; dsDNA, one strand shown
# In short: as §1
# SPIB = SPIB (Homo sapiens, UniProt Q01892 1-262); conditions: protein: recombinant; tags: N-terminal GST; dsDNA, one strand shown
# In short: as §1
# ELK3 = molecular target: T6, ELK3 (Homo sapiens, UniProt P41970 1-407); conditions: protein: recombinant; tags: N-terminal GST; dsDNA, one strand shown
# T6 sequence: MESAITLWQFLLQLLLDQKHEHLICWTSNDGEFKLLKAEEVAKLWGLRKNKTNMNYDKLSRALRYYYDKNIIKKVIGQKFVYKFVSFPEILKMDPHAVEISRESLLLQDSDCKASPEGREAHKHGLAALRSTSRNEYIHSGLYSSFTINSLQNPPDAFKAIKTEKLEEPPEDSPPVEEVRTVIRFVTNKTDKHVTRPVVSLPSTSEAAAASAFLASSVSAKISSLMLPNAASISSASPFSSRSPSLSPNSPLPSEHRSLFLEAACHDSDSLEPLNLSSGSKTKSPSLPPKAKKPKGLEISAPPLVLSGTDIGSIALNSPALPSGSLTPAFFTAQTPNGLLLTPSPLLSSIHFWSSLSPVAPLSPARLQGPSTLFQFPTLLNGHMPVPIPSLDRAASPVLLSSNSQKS
# In short: as §1
# FEV = molecular target: T7, FEV (Homo sapiens, UniProt Q99581 1-238); conditions: protein: recombinant; tags: N-terminal GST; dsDNA, one strand shown
# T7 sequence: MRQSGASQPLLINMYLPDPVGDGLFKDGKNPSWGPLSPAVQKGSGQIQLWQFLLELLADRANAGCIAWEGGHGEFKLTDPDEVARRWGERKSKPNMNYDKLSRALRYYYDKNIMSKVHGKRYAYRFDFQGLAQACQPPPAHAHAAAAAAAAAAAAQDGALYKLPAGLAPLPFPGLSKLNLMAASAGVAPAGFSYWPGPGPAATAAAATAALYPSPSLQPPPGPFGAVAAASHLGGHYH
# In short: as §1
# ETV5 = ETV5 (Homo sapiens, UniProt P41161 1-510); conditions: protein: recombinant; tags: N-terminal GST; dsDNA, one strand shown
# In short: as §1
# HSF1 = HSF1 (Homo sapiens, UniProt Q00613 1-529); conditions: protein: recombinant; tags: N-terminal GST; chain copies: 3; dsDNA, one strand shown
# In short: as §1
# SPIC = molecular target: T8, SPIC (Homo sapiens, UniProt Q8N5J4 1-248); conditions: protein: recombinant; tags: N-terminal GST; dsDNA, one strand shown
# T8 sequence: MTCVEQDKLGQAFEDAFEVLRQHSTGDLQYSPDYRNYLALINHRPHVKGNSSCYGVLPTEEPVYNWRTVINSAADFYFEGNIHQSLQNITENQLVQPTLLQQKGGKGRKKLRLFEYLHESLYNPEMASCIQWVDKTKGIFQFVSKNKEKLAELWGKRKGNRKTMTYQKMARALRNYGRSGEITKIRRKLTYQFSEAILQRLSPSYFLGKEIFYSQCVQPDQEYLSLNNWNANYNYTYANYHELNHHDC
# In short: as §1
# ELF4 = ELF4 (Homo sapiens, UniProt Q99607 1-663); conditions: protein: recombinant; tags: N-terminal GST; dsDNA, one strand shown
# In short: as §1
# ELK4 = molecular target: T9, ELK4 (Homo sapiens, UniProt P28324-2 1-405); conditions: protein: recombinant; tags: N-terminal GST; dsDNA, one strand shown
# T9 sequence: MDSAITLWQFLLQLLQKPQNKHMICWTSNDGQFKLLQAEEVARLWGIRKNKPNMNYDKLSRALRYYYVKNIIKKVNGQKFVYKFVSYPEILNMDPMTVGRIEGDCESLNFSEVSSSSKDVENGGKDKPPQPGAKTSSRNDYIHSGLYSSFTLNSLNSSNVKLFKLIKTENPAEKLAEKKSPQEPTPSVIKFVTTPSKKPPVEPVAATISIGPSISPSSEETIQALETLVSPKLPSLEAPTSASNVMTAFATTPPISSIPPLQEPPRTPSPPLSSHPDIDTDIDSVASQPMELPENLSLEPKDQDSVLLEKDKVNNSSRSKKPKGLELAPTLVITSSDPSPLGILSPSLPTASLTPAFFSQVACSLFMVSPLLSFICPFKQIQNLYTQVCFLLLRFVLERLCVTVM
# In short: as §1
# ETV2 = molecular target: T10, ETV2 (Homo sapiens, UniProt O00321 1-342); conditions: protein: recombinant; tags: N-terminal GST; dsDNA, one strand shown
# T10 sequence: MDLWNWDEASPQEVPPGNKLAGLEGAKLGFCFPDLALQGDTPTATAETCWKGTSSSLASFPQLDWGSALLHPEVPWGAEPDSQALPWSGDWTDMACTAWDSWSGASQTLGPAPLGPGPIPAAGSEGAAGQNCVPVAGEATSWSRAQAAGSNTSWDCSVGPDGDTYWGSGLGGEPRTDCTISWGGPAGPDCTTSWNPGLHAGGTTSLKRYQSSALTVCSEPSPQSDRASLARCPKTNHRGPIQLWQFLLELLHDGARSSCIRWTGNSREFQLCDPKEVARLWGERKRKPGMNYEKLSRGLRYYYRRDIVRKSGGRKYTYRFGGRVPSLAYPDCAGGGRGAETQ
# In short: as §1
# ELF3 = molecular target: T11, ELF3 (Homo sapiens, UniProt P78545 1-371); conditions: protein: recombinant; tags: N-terminal GST; dsDNA, one strand shown
# T11 sequence: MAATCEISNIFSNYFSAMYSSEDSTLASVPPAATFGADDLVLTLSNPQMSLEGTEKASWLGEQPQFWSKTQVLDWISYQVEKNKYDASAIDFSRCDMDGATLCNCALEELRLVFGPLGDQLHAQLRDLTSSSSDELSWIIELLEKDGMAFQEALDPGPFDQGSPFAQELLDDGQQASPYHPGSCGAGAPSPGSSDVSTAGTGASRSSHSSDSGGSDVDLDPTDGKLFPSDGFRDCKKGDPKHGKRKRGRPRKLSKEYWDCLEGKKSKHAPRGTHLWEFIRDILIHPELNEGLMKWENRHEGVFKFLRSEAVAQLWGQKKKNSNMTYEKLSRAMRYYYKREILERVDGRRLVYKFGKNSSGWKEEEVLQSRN
# In short: as §1
# CRX = CRX (Homo sapiens, UniProt O43186 1-299); conditions: protein: recombinant; tags: N-terminal GST; dsDNA, one strand shown
# In short: as §1
# ETV1 = ETV1 (Homo sapiens, UniProt P50549 1-477); conditions: protein: recombinant; tags: N-terminal GST; dsDNA, one strand shown
# In short: as §1
# Sequence of ELF1 (P32519 whole entry): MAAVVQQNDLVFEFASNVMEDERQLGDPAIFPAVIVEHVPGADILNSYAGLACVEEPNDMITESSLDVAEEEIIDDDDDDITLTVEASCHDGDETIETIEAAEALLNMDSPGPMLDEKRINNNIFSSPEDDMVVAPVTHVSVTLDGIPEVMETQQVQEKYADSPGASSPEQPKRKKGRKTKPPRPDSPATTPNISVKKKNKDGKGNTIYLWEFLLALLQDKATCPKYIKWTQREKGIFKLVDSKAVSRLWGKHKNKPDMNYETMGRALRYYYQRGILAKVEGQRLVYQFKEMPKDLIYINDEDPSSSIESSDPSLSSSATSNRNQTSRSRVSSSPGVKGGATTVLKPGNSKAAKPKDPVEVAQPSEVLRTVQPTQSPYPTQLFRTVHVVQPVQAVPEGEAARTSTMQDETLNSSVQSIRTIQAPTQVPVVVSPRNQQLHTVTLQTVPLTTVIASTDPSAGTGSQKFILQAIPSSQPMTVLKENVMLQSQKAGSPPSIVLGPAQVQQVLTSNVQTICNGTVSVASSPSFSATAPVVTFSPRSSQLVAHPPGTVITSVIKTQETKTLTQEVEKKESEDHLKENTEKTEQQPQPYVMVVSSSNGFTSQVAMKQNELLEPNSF
# Sequence of SPIB (Q01892 whole entry): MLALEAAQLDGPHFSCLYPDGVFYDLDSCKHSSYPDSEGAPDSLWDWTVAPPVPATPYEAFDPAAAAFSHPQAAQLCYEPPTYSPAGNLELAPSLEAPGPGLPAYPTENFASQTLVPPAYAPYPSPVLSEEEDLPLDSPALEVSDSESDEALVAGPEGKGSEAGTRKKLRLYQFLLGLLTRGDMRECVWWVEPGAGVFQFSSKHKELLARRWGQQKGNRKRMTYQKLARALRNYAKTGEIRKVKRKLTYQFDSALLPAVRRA
# Sequence of ETV5 (P41161 whole entry): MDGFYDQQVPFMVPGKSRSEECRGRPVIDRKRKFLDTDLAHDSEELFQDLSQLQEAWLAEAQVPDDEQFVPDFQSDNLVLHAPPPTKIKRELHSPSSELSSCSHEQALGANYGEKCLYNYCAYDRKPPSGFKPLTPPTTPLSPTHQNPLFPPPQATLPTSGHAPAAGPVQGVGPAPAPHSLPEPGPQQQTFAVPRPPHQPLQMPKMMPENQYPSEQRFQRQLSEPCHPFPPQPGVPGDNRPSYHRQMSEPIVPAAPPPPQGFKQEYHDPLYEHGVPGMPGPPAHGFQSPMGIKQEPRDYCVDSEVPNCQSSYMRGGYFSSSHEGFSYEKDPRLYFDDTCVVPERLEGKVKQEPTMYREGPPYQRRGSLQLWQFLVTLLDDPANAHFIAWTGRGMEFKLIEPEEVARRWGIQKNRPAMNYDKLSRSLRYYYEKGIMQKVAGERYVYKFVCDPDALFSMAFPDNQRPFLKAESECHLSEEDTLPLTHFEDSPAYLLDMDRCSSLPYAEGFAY
# Sequence of ELF4 (Q99607 whole entry): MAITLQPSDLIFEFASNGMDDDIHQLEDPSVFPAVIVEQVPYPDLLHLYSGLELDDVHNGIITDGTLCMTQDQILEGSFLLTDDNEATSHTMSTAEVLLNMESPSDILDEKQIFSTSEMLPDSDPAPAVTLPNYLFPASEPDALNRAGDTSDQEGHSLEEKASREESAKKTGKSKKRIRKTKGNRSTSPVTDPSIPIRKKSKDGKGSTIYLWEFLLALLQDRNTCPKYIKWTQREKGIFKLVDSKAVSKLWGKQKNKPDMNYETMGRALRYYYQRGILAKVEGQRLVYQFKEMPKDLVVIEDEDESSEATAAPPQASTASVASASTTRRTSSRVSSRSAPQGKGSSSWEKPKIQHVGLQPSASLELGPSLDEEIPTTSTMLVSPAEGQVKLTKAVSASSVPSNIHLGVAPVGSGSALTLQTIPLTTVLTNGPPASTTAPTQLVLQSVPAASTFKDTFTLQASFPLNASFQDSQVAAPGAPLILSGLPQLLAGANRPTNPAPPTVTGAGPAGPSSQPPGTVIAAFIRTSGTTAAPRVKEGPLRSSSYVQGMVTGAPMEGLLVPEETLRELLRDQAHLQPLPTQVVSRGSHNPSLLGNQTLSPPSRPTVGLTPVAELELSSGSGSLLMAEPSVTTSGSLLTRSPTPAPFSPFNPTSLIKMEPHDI
# Sequence of HSF1 (Q00613 whole entry): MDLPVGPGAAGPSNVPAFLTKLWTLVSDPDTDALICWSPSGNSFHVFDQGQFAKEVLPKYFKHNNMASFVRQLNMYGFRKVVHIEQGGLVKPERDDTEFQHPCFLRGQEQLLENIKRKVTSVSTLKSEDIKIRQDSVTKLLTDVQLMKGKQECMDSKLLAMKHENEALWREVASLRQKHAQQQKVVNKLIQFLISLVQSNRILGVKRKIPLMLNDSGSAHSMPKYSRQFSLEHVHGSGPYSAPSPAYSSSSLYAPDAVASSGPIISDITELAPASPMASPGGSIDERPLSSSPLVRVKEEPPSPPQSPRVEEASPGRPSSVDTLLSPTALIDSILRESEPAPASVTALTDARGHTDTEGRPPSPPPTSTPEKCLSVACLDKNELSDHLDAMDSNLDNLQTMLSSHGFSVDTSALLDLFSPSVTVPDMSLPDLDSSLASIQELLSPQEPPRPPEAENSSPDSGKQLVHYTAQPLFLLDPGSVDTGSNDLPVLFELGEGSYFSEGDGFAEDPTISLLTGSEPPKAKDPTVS
# Sequence of ETV1 (P50549 whole entry): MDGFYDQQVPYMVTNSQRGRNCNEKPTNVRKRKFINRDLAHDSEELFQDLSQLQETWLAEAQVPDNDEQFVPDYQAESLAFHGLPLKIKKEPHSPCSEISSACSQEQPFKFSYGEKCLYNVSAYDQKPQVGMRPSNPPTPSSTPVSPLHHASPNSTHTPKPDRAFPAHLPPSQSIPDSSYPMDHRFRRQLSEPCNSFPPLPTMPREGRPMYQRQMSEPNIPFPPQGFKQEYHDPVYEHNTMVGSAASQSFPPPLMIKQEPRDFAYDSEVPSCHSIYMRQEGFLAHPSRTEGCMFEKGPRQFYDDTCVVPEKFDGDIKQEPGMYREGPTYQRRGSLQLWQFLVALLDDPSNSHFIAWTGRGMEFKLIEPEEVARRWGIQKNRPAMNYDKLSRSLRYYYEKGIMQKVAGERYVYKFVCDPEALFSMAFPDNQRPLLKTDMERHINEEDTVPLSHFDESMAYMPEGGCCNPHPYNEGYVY
# Sequence of CRX (O43186 whole entry): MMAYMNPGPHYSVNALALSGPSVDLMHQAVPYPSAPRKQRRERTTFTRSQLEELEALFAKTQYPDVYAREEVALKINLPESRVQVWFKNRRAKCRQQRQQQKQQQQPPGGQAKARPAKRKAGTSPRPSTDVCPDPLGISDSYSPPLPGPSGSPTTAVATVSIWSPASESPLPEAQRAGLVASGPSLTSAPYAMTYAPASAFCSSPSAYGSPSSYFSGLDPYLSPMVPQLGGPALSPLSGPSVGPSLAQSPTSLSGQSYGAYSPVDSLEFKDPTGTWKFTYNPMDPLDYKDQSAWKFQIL
sequence,measurement,setting,value
ATCCAC,binding signal,FLI1,"1.23 fold enrichment (6-mer frequency, TF over GST control)"
same,binding signal,ELK1,"1.28 fold enrichment (6-mer frequency, TF over GST control)"
same,binding signal,GABPA,"1.32 fold enrichment (6-mer frequency, TF over GST control)"
same,binding signal,ERG,"1.22 fold enrichment (6-mer frequency, TF over GST control)"
same,binding signal,ELF1,"1.22 fold enrichment (6-mer frequency, TF over GST control)"
same,binding signal,EHF,"1.25 fold enrichment (6-mer frequency, TF over GST control)"
same,binding signal,SPI1,"1.15 fold enrichment (6-mer frequency, TF over GST control)"
same,binding signal,SPIB,"1.19 fold enrichment (6-mer frequency, TF over GST control)"
same,binding signal,ELK3,"1.27 fold enrichment (6-mer frequency, TF over GST control)"
same,binding signal,FEV,"1.14 fold enrichment (6-mer frequency, TF over GST control)"
same,binding signal,ETV5,"1.18 fold enrichment (6-mer frequency, TF over GST control)"
same,binding signal,HSF1,"1.36 fold enrichment (6-mer frequency, TF over GST control)"
same,binding signal,SPIC,"1.24 fold enrichment (6-mer frequency, TF over GST control)"
same,binding signal,ELF4,"1.22 fold enrichment (6-mer frequency, TF over GST control)"
same,binding signal,ELK4,"1.32 fold enrichment (6-mer frequency, TF over GST control)"
same,binding signal,ETV2,"1.23 fold enrichment (6-mer frequency, TF over GST control)"
same,binding signal,ELF3,"1.14 fold enrichment (6-mer frequency, TF over GST control)"
same,binding signal,CRX,"1.48 fold enrichment (6-mer frequency, TF over GST control)"
same,binding signal,ETV1,"1.2 fold enrichment (6-mer frequency, TF over GST control)"

# From paper PMC7862700, “An all-to-all approach to the identification of sequence-specific readers for epigenetic DNA modifications on cytosine”
